A selection: hits, their analogues and other compounds. The true share with any hit is near 2.8%.
Pol kappa inh-1: DNA polymerase kappa (human) inhibition; purified Pol kappa, fluorescent DNA synthesis assay, 10 min; AID 588579; Potency, µM (highest dose often 107 µM), without a hit: at the highest dose activity, negative = inhibition, hits mostly inhibitors; 400,000 tested, 0.53% active; Q9UBT6; note: potency is the fitted concentration of half-maximal effect; % is set by controls: 0 for no effect and ±100 for the full control effect
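Here, compound and 10 nM enzyme are combined for 15 min at room temperature; adding 50 nM substrate (final) starts DNA synthesis, tracked by fluorescence at 0 and 10 min against buffer-only wells.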
Pol iota inh: DNA polymerase iota (human) inhibition; Pol iota fluorescent replication assay, 10 min; Potency, µM (series often up to 115 µM), for inactives: at the highest dose activity, negative = inhibition, hits mostly inhibitors; 390,000 tested, 1% active; AID 588590; Q9UNA4; note: potency is the fitted concentration of half-maximal effect
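Fluorescent replication assay read twice, at 0 min and 10 min after adding 50 nM (final) substrate. Enzyme (10 nM) and compounds were first incubated 15 min at room temperature; enzyme-free buffer wells were negative controls.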
WRN helicase inh: inhibitors of human WRN helicase | WRN helicase unwinding, fluorescent forked duplex, kinetic | Potency, µM (series often up to 114 µM), without a hit: at the top dose activity change, negative = inhibition, most hits filed as inhibitors | AID 651768 | Q14191 | 360,000 tested, 0.46% active; note: potency is the fitted concentration of half-maximal effect; % is set by controls: 0 for no effect and ±100 for the full control effect; nearly all actives have a fitted effect of over 55% in size
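Enzyme (20 nM final) and test compound sit together 15 min at room temperature before substrate addition. Substrate is a single-forked duplex oligonucleotide (100 nM) labelled with fluorophore and quencher, with 2 mM ATP; helicase unwinding raises red fluorescence, read kinetically.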
Pol eta inh-1: DNA polymerase eta (human) inhibition; Q9Y253; recombinant Pol eta, fluorescent DNA replication assay; Potency, µM (series often up to 114 µM), without a hit: at the top dose activity change, negative = inhibition, usual class: inhibitors; 390,000 tested, 1.2% active; AID 588591; note: potency is the fitted concentration of half-maximal effect; % is set by controls: 0 for no effect and ±100 for the full control effect
Target sequence (Q9Y253 whole entry, looked up): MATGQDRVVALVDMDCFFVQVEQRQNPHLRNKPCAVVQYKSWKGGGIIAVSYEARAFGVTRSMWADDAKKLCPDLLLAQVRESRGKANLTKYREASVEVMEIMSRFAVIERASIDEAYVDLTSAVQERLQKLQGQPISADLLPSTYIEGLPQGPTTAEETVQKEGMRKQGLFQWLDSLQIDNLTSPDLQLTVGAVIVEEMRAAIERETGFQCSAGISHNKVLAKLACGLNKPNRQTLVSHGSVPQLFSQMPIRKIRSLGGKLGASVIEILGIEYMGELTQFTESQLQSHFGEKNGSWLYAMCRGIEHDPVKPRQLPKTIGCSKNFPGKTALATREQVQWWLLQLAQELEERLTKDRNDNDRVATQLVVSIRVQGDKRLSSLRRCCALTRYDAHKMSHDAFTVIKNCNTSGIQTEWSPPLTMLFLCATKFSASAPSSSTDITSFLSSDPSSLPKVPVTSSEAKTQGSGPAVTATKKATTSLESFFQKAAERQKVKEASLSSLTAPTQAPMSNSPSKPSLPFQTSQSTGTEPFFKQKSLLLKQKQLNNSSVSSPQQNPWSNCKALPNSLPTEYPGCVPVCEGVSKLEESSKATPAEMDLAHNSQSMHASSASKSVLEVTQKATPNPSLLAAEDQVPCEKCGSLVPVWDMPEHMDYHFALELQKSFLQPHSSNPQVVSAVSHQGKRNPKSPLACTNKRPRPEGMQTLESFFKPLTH
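Pol eta (10 nM) was preincubated with compounds for 15 min at room temperature, after which fluorescent replication substrate (50 nM final) was added to start the reaction. Fluorescence was read kinetically at 0 and 10 min.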
Pol beta inh: blocks human DNA polymerase beta activity. Pol beta primer extension/strand displacement, fluorescence kinetic. Potency, µM (series often up to 114 µM), for the others: top-dose activity change, negative = inhibition, usual class: inhibitors. P06746. 340,000 tested, 1.3% active; note: potency is the fitted concentration of half-maximal effect; % is set by controls: 0 for no effect and ±100 for the full control effect
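Values derive from four-parameter Hill fits of normalized kinetic data: reads at 0 and 10 min following addition of 50 nM substrate to 10 nM Pol beta preincubated 15 min with compound.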
PI5P4K alpha inh: inhibitors of human PI5P4K alpha; P48426; PI5P4Kalpha enzyme, ADP-Glo luminescence, 60 min; stronger effect = lower value; max response, %; 330,000 tested, 1.2% active; active = max response of -50% or lower; inconclusive = between -30% and -50%; inactive = -30% or higher; note: value at the top dose of about 77 µM; % is set by controls: 0 for no effect and ±100 for the full control effect
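qHTS, 1536-well: enzyme/substrate mix, compound by pin tool, 5 microM ATP final; RT 60 min; ADP-Glo reagents 1 (45 min) then 2 (30 min); luminescence.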
Pol kappa inh-2: confirmation of human DNA polymerase kappa inhibitors; purified Pol-kappa, fluorescent strand-displacement substrate; shares compounds with Pol eta inh-1; 920 tested, 76% active; Potency, µM, hits mostly inhibitors; note: potency is the fitted concentration of half-maximal effect
Pol eta inh-2: Pol eta (human) inhibition, cherry-pick confirmation; shares compounds with Pol eta inh-1; Pol eta primer extension, TAMRA/BHQ fluorescence, 10 min; Potency, µM, hits mostly inhibitors; 2,600 tested, 64% active; note: potency is the fitted concentration of half-maximal effect
Starred values were filed as active, the others as inactive; ? = inconclusive; / = not tested or not shown; ! = a repeat was not active; [ ] = another dose, or the depositor's remark. Unless noted, calls come from the whole dose curve; as a rule, active = well fitted curve in the direction sought with a large enough effect; inconclusive = small, poorly fitted or top-dose-only effect, or another doubt; inactive = no such curve, though single readings can be large; an effect the other way counts as inactive or inconclusive.

SMILES	Pol kappa inh-1	Pol iota inh	WRN helicase inh	Pol eta inh-1	Pol beta inh	PI5P4K alpha inh	Pol eta inh-2	others
O=C(CN1C(=O)c2ccccc2S1(=O)=O)Nc1cc(S(=O)(=O)N2CCOCC2)ccc1N1CCOCC1	-13%	-5%	/	/	/	/	/
Clc1cccc2c1CN(C1=NCCN1)C2	-6%[19.4 µM]	/	/	/	/	/	/
CC1=C(C(=O)N(C(C)C)C(C)C)CC(CC(=O)NC2CCCC2)C(=O)N1Cc1ccc(C(C)(C)C)cc1 (stereo not drawn)	/	/	1%	/	/	-8	/
Cc1ccc(C(=O)c2coc3cc([N+](=O)[O-])c(O)c([N+](=O)[O-])c23)cc1	?	?	?	20µM*	20µM*	-82*	/	Pol kappa inh-2=?
CC(Oc1ccc2ccc(=O)oc2c1)C(=O)NC(Cc1c[nH]c2ccc(O)cc12)C(=O)O (stereo not drawn)	?	?	-12%	22µM*	?	5	?
CCCN1C(=O)/C(=C\C=C2/Sc3ccccc3N2CC)SC1=S	/	/	/	/	-3%	/	/
CC1(C(=O)NNC(=O)c2ccc(=O)oc2)CC1Br (stereo not drawn)	?	?	?	20µM*	?	?	34*
O=C(C[n+]1cccc(C(=O)N/N=C/c2cccc([N+](=O)[O-])c2)c1)c1ccccc1	-1%	18%	0%	-8%	/	-11	/
CC1=NN(c2cccc(C(=O)O)c2)C(=O)/C1=C\C=C/c1ccccc1	-15%	?	?	18µM*	0%	-30	27*
O=C(CCCCCNC(=O)c1ccccc1Cl)N/N=C/c1ccco1	-15%	?	-8%	-5%	?	-16	/
Cc1c(C(=O)O)sc2nc(CSc3nnc(-c4ccc(F)cc4)n3C)[nH]c(=O)c12	-30%	?	?	35µM*	1%	?	?
Cc1cccc(C)c1NC(=O)CNC(=O)c1cccc(S(=O)(=O)NCc2cccs2)c1	-3%	14%	5%	-2%	/	0	/
Cc1cc(SCC(=O)N/N=C/c2ccc(O)c(O)c2)nc2ccccc12	?	50µM*	79µM*	20µM*	8.9µM*	?	38*
COc1ccc(-c2cc(=O)c3c(O)cc(OC4OC(COC5OC(C)C(O)C(O)C5O)C(O)C(O)C4O)cc3o2)cc1O (stereo not drawn)	?	?	-8%[11.6 µM]	22µM*	/	-1	30*	Pol kappa inh-2=12*
CC[C@@H](C)CN1C(=O)N[C@@H](c2ccccc2)C(C(C)=O)=C1C	?	14µM*	?	22µM*	/	?	76*
CCOC(=O)C1=C(COC(=O)C2CC(=O)N(c3ccccc3CC)C2)NC(=O)NC1C (stereo not drawn)	/	/	10%	-1%	/	-2	/
Cc1cc(NC(=O)CN2C(=O)c3cccnc3Sc3ccccc32)ccc1Br	-13%	?	/	-13%	12%	/	/
CCN(c1ccc(NC(=O)COC(=O)/C=C/c2ccco2)cc1)C(C)C	-5%	3%	3%	-23%	/	1	/
Cc1ccc(-c2nnn(CC(=O)N(CC(=O)NCCC(C)C)c3ccc(F)cc3)n2)cc1	-14%	23%	/	-14%	-11%	/	/
Cc1ccc(Cl)cc1N1CCN(C(=O)c2ccc(NC(=O)c3nsc4ccccc34)cc2)CC1	-16%[60.1 µM]	-13%	/	-8%	4%	/	/
Cc1ccc(NC(=O)CCc2nc3sc4c(c3c(=O)[nH]2)CCCC4)c(Br)c1	?	40µM*	?	25µM*	/	-66*	85*
CC1=NN(c2ccccc2)C(=O)C1=Cc1ccccc1	/	/	?	-2%	/	2	/
O=C(O)CCN1CCc2ccccc21	?	?	-14%[57.1 µM]	18µM*	?	4	?
O=C(Cc1nnc(NC(=O)c2ccccc2)s1)N/N=C\c1ccc(O)c(O)c1	3.2µM*	2.2µM*	18µM*	3.2µM*	7.1µM*	-75*	38*	Pol kappa inh-2=9.5*

Assay outcomes: PubChem BioAssay, National Center for Advancing Translational Sciences (NCATS)
